Bioassay records deposited in PubChem by National Center for Advancing Translational Sciences (NCATS).
WRN inhibitor = blocks human WRN helicase; Potency, µM (titrated, usually from 114 µM), hits mostly inhibitors; WRN helicase unwinding, fluorescent forked duplex, kinetic; actives 0.46% (n = 360,000); AID 651768; Q14191; note: nearly all actives have a fitted effect of over 55% in size
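WRN at 20 nM final preincubated with compound 15 min at room temperature; reaction started with 100 nM fluorophore/quencher forked duplex oligonucleotide and 2 mM ATP final. Unwinding followed kinetically by red fluorescence (ex 525, em 598 nm).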
FEN1 inh = blocks human flap endonuclease 1; AID 588795; P39748; Potency, µM (titrated, usually from 114 µM), usual class: inhibitors; actives 0.35% (n = 390,000); Recombinant FEN1 flap cleavage, fluorescence, 15 min; note: nearly all actives have a fitted effect of over 65% in size
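Enzyme 10 nM, 15 min RT preincubation with compound; start with substrate 50 nM final; reads at 0 and 15 min; qHTS titration, four-parameter Hill fit.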
Pol kappa inh = inhibitors of human DNA polymerase kappa; Potency, µM (doses to about 107 µM), actives largely listed as inhibitors; actives 0.53% (n = 400,000); Q9UBT6; purified Pol kappa, fluorescent DNA synthesis assay, 10 min
Target sequence (Q9UBT6 whole entry, looked up): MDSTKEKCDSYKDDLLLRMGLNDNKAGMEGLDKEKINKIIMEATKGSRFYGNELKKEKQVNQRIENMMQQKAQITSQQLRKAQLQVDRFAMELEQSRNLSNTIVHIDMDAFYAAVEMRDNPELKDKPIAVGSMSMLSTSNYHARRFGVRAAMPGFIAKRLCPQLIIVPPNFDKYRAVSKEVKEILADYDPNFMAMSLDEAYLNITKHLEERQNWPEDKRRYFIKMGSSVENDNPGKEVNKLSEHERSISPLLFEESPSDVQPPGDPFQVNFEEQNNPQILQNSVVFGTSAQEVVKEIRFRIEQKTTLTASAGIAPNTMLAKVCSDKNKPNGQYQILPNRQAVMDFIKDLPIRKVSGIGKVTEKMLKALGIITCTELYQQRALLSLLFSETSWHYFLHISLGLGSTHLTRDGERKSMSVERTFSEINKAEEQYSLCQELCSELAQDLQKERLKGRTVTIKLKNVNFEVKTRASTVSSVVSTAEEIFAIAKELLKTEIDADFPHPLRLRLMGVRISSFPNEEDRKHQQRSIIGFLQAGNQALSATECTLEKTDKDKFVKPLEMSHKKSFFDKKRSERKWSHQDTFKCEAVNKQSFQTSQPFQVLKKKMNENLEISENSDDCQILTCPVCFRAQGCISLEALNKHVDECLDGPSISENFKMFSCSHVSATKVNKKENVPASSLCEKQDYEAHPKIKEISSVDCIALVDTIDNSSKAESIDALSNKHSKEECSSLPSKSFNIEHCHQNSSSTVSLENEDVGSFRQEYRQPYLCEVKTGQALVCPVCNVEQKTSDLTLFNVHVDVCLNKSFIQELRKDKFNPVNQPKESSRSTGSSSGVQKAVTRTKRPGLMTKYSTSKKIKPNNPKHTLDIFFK
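Enzyme at 10 nM met test compounds for 15 min at room temperature. Substrate addition (50 nM final) began the reaction, which was monitored by fluorescence at 0 and 10 min.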
POLB inh = DNA polymerase beta (human) inhibition; P06746; Pol beta primer extension/strand displacement, fluorescence kinetic; Potency, µM (series often up to 114 µM), usual class: inhibitors; actives 1.3% (n = 340,000)
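Preincubation: enzyme (10 nM) with compound, 15 min, RT. Reaction: substrate added to 50 nM final. Reads: 0 and 10 min. Analysis: normalized, Hill fit.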
Pol iota inh = blocks human DNA polymerase iota activity; actives 1% (n = 390,000); Q9UNA4; AID 588590; Potency, µM (highest dose often 115 µM), most hits filed as inhibitors; Pol iota fluorescent replication assay, 10 min
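Pol iota at 10 nM preincubated 15 min with compounds at room temperature; reaction started with fluorescent substrate, 50 nM final. Fluorescence read kinetically at 0 and 10 min; buffer-only wells as negative control.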
Pol eta inh = blocks human DNA polymerase eta activity; actives 1.2% (n = 390,000); AID 588591; Potency, µM (highest dose often 114 µM), actives largely listed as inhibitors; Q9Y253; recombinant Pol eta, fluorescent DNA replication assay
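Fluorescent replication assay: 50 nM final substrate added after a 15 min room-temperature compound preincubation with 10 nM enzyme. Signal taken at 0 min and again at 10 min.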
Numbers stand for hits; n = inactive; u = inconclusive; x = no result given; [ ] = remark or other dose. Sampled rows, rich in hits. Any-hit rate of the full collection: about 2.4%. Calls come from the whole dose curve; as a rule, active = well fitted curve in the direction sought with a large enough effect; inconclusive = small, poorly fitted or top-dose-only effect, or another doubt; inactive = no such curve, though single readings can be large; an effect the other way counts as inactive or inconclusive.

SMILES | WRN inhibitor | FEN1 inh | Pol kappa inh | POLB inh | Pol iota inh | Pol eta inh
CCCCC1=CC2=CC(=O)C(C)(OC(=O)c3cnc4ccccc4n3)C(=O)C2=CO1 (stereo not drawn) | x | x | x | 50.1µM | x | x
Cc1cc(C(=O)Nc2cccc3ccccc23)co1 | n | n | n | n | n | n
c1ccc2c(c1)OCC(c1nn3c(Cn4nnc5ccccc54)nnc3s1)O2 (stereo not drawn) | n | n | u | u | 50µM | u
O=C(CCn1ccc2cc(S(=O)(=O)N3CCCC3)ccc21)NCc1cccc(Br)c1 | x | n | n | n | n | n
Cc1ccnc(SCC(=O)Nc2oc(-c3ccccc3)c(-c3ccccc3)c2C#N)n1 | n | n | n | n | n | n
CCn1c(N)nc2c1c(=O)n(C)c(=O)n2C | n | n | n | n | n | n
CN(C)C(=O)COc1ccccc1C(=O)OCC(=O)Nc1ccc(Oc2ccc(Br)cc2)cc1 | x | n | n | x | n | x
Cc1ccc(C=C2C=C(c3ccccc3)OC2=O)cc1 | n | x | x | x | x | n
CC(=O)NS(=O)(=O)c1ccc(NC(=O)c2cc3c(=O)n4ccccc4nc3s2)cc1 | n | n | u | 79µM | 35µM | 40µM
O=C1N=C(N2CCN(c3ccccc3)CC2)S/C1=C\c1ccco1 | n | n | n | 13µM | 45µM | u
C=C1C=CS(=O)(=O)N(Cc2ccccc2)C1 | x | n | n | x | n | x
O=C1N/C(=N\S(=O)(=O)Cc2ccccc2)S/C1=C/c1cccc([N+](=O)[O-])c1 | n[11.6 µM] | n | n | n | u | 50µM
Cc1ccc(NC(=O)c2ccc(Cl)c(N3C(=O)C=CC3=O)c2)cc1 | 50µM | n | n | n | n | n
CCC(=O)Nc1cc2c(cc1C(=O)c1ccccc1)OCCO2 | n | n | n | 79.4µM | n | n
N#C/C(=C\c1ccc(O)c(O)c1)C(=O)N1CCCC1 | n[11.6 µM] | n | n | n | u | u
COc1cccc(N2CC(NC(=O)COc3ccc4ccccc4c3)CC2=O)c1 (stereo not drawn) | x | n | n | n | n | n
COc1ccc(-c2[nH]c(-c3ccc(C(=O)O)cc3)nc2-c2ccccc2)cc1 | n | n | n | n | n | n
NCC1OC(O[C@H]2[C@H](O)[C@@H](OC3C(O)C(N)CC(N)C3OC3OC(CO)C(O)C(O)C3N)O[C@@H]2CO)C(N)C(O)C1O (stereo partly drawn) | x | x | n | x | x | x
O=C1C([N+](=O)[O-])=C(O)c2cccc3cccc1c23 | x | x | x | 11µM | x | x
Cc1ccc(S(=O)(=O)Nc2cc(=O)[nH]c(SCC(=O)Nc3cccc(C)c3)n2)cc1 | n | n | u | n | 50µM | n
CC(=O)Nc1ccc2c(c1)Cc1ccc(Cl)cc1-2 | n[11.6 µM] | u | n | x | 79.4µM | n
O=C(/C=C/c1ccco1)NCc1ccc(F)cc1 | n | n | n | n | n | n
O=C(O)C(S)[C@@H](S)C(=O)O (stereo partly drawn) | x | x | 22.4µM | x | x | x
O=C(O)C1Nc2c(C(=O)N3CCOCC3)cccc2C2C=CCC12 (stereo not drawn) | 56µM | u | 45µM | 20µM | 11µM | 3.2µM
Cc1ccc(C)c(S(=O)(=O)Nc2cc(SCC(=O)O)c(O)c3ccccc23)c1 | 18µM | 56µM | n | 79µM | 8.9µM | 22µM
SMILES | WRN inhibitor | FEN1 inh | Pol kappa inh | POLB inh | Pol iota inh | Pol eta inh
O=C(CSc1ccccc1)Nc1nnc(COc2ccc(Cl)cc2)s1 | u | n | n | 20µM | n | u
c1coc(CNc2nc(-c3cccs3)cs2)c1 | n | n | n | 20µM | n | n
COc1cc(/C=C2\SC(=N)N(c3ccc(F)cc3)C2=O)ccc1O | n | n | n | u | n | n
Cc1ccc(C)c(S(=O)(=O)N2CCN(C(=O)/C=C/c3ccco3)CC2)c1 | n | n | 50µM | x | 28µM | 35µM
COc1ccc(CCN(C)C(=O)COC(=O)/C=C/c2ccc(C)o2)cc1OC | n | n | u | x | 50µM | u
O=C(Nc1cc(Cl)cc2c1[nH]c1cnccc12)c1cccnc1 | x | x | n | x | x | x
O=C(CCC1CCCN(C(=O)c2ccc3cc[nH]c3c2)C1)N1CCN(c2ccccn2)CC1 (stereo not drawn) | n | n | n | 40µM | n | n
CC(=O)c1cccc(NC(=O)Cn2cc(C(=O)c3cccc(Cl)c3)c(=O)c3ccc(C)nc32)c1 | x | n | n | n | 89µM | n
CC(=O)N[C@@H]1C(O[C@H]2O[C@H](C(=O)O)C(O)[C@H](O)[C@H]2O)[C@H](O)[C@@H](CO)O[C@H]1O[C@@H]1C(C(=O)O)O[C@@H](O[C@H]2[C@H](O)[C@@H](CO)OC(O)[C@@H]2NC(C)=O)[C@H](O)[C@H]1O (stereo partly drawn) | x | x | n[19.4 µM] | x | x | x
CCOc1ccc(OC(=O)c2cn(-c3ccc(C)cc3)c(=O)c3ccccc23)cc1 | x | n | n | n | n | n
COc1cc(OC)c2c(-c3ccccc3)cc(=O)oc2c1C(CC(=O)N1CCN(c2ccccc2)CC1)c1ccc2c(c1)OCO2 (stereo not drawn) | x | x | x | 50µM | x | x
CCc1ccc(NC(=O)CN(c2ccccc2)S(=O)(=O)N(C)C)cc1 | n | n | n | u | u | u
CCC[N+](C)(C)c1ccc(/C=C/c2ccncc2)cc1 | x | u | n | x | u | x
Cc1c(C(=O)O)sc2nc(/C=C/c3cccc(O)c3)[nH]c(=O)c12 | u | u | n | n | u | 35.5µM
Cc1coc2c(C)c3oc(=O)c(CCC(=O)NCCc4ccccc4)c(C)c3cc12 | x | n | n | n | n | n
Oc1ccc(N=Cc2ccc(-c3cccs3)s2)cc1 | 50µM | u | n | u | u | 32µM
COc1cc2c(NC3CCN(C)CC3)nc(N3CCN(C)CC3)nc2cc1OCCCN(C)C | x | u | n | x | u | x
Cc1cccc(Nc2sc(C(=O)c3cc4cc(Cl)ccc4o3)c(N)c2C#N)c1 | n | n | n | 10µM | n | u
O=c1c2ccccc2nc2n1CCC2 | 22.4µM | u | n | n | 50.1µM | u
C[C@@H](Oc1ccc(Oc2cnc3ccc(Cl)cc3n2)cc1)C(=O)O | x | x | x | n | n | n
O=S(=O)(O)c1cc(O)c2c(O)c(N=Nc3cc(Cl)ccc3O)c(S(=O)(=O)O)cc2c1 | 45µM | u | 16µM | 32µM | 22µM | 35µM
O=C(O)/C=C/C(=O)Nc1ccc(Cl)c(C(=O)O)c1 | n | n | n | u | u | 44.7µM
C=C(CO)C1Cc2cc(C(C)=O)ccc2O1 (stereo not drawn) | n | u | u | u | u | 20µM
COC(=O)c1c(NC(=O)/C=C/C(=O)O)sc(C)c1-c1ccc(C(C)C)cc1 | n | n | n | n | n | 79.4µM
CCC1=Nc2cc(C(=O)NCCc3ccccc3)ccc2Sc2ccc(Cl)cc21 | x | n | n | n | n | n
O=C1c2ccccc2C(=O)N1c1ccc(S(=O)(=O)N2CCOCC2)cc1 | x | n | n | x | n | x
O=C(CCl)Nc1nc(-c2ccco2)c(-c2ccco2)s1 | n[11.6 µM] | n | n | u | u | 13µM
CCc1sc(-c2cc3cccc(OC)c3oc2=O)nc1-c1cc(C)ccc1C | x | n | n | x | u | x
C(=C\c1ccnc2ccccc12)/c1ccc2c(c1)OCO2 | x | n | n | x | n | x
Cc1ccc(C2C(C#N)=C(N)Oc3n[nH]c(-c4cccs4)c32)cc1 (stereo not drawn) | n | n | n | n | n | n
